Results taken from PubChem BioAssay AID651711 (Broad Institute, 2012).
“And” between values parts separate entries of the source, which are not always exact repeats. Identical values can stand only once. Screen size: about 350,000 compounds; about 180 (0.051%) were called active.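 How the source made its calls: active means mean replicate inhibition above about 25%, with every replicate also reaching it (limit read from the data, passing the limit was not always enough); inconclusive means only one of those two criteria met; inactive means neither criterion met.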 The list comes from a sample in which actives are over-represented; it also holds similar structures and randomly drawn compounds. Some structures have more than one record in an assay (separate samples or runs), and their calls can disagree.

Each molecule was assayed against Protein disulfide-isomerase A6 (Homo sapiens) (UniProt Q15084) (assay: inhibitors of ERp5-driven insulin aggregation, primary screen, biochemical, turbidity, absorbance 650 nm, single point (AID 651711)). Conditions: 90 min, at 9.99 µM, stronger effect = higher value.
Protein disulfide-isomerase A6 (Homo sapiens), sequence (Q15084 whole entry, looked up): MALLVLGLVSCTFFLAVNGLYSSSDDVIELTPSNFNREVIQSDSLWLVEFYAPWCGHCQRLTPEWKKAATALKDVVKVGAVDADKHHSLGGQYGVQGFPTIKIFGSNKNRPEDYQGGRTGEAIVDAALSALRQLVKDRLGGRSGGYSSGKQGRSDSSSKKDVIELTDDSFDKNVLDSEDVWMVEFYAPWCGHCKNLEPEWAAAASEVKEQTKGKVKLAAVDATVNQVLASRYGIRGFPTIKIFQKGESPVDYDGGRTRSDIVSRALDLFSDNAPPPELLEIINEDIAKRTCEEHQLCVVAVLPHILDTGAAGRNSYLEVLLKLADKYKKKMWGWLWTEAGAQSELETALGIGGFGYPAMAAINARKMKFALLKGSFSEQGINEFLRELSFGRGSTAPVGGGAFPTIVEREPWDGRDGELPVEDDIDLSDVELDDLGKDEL
CCCC#Cc1cnc2c(c1)C(=O)N([C@H](C)CO)C[C@@H](C)[C@@H](CN(C)C(=O)C1CCOCC1)O2 was tested, and the inhibition was 2.67% (inactive).
With CCNC(=O)[C@H]1[C@H](CO)[C@H]2Cn3c(ccc(/C=C/c4ccccc4)c3=O)[C@@H]1N2C(=O)C1CCC1 the inhibition was -5.59% (inactive).
CO[C@@H]1CN(C)C(=O)c2cc(NS(=O)(=O)CC(F)(F)F)ccc2OC[C@H](C)N(C)C[C@H]1C was tested, and the inhibition was 1.29% (inactive).
For CC(C)C#Cc1cnc2c(c1)C(=O)N([C@H](C)CO)C[C@@H](C)[C@H](CN(C)Cc1ccccc1)O2, the inhibition was -2.64% (inactive).
For CO[C@H]1CN(C)C(=O)c2cc(NS(=O)(=O)c3ccccc3)ccc2OC[C@@H](C)N(Cc2nccs2)C[C@@H]1C, the inhibition was 1% (inactive).
With O=C(C[C@@H]1C[C@@H]2c3cc(NC(=O)c4ccc5c(c4)OCO5)ccc3O[C@@H]2[C@H](CO)O1)NCC1CC1 the inhibition was -3.55% (inactive).
For C[C@@H]1CN([C@@H](C)CO)C(=O)Cc2cc(NC(=O)CCN3CCOCC3)ccc2O[C@@H]1CN(C)C(=O)Nc1cccc2ccccc12, the inhibition was 7.67% (inactive).
With O=C(N[C@@H]1CC[C@@H](CCn2cc(-c3ccccn3)nn2)O[C@@H]1CO)c1ccccc1 the inhibition was -2.15% (inactive).
C[C@@H]1CN([C@H](C)CO)C(=O)Cc2cc(NC(=O)Cc3cn(C)c4ccccc34)ccc2O[C@@H]1CN(C)Cc1ccc(C(F)(F)F)cc1 was tested, and the inhibition was -1.92% (inactive).
For C[C@H](CO)N1C[C@H](C)[C@@H](CN(C)Cc2ccc(C(=O)O)cc2)Oc2ccc(NS(=O)(=O)c3cn(C)cn3)cc2CC1=O, the inhibition was -1.33% (inactive).
With COCC(=O)N[C@@H]1C=C[C@@H](CC(=O)N2CCCCC2)O[C@@H]1CO the inhibition was -2.02% (inactive).
O=C(NCC[C@H]1CC[C@@H](NC(=O)C2CCCC2)[C@@H](CO)O1)c1cc(Cl)cc(Cl)c1 was tested, and the inhibition was -0.154% (inactive).
CN(C)CC(=O)N1[C@@H](CO)[C@H](c2ccccc2)C12CN(C(=O)c1cccc(F)c1)C2 was tested, and the inhibition was 2.27% (inactive).
With COc1ccc(CN(C)C[C@H]2Oc3c(NC(=O)C4CCCCC4)cccc3C(=O)N([C@@H](C)CO)C[C@H]2C)cc1 the inhibition was 4.09% (inactive).
C[C@H](CO)N1C[C@H](C)[C@H](CN(C)Cc2ccc(Oc3ccccc3)cc2)Oc2c(NC(=O)CCCCCC(=O)Nc3ccccc3N)cccc2C1=O was tested, and the inhibition was 1.76% (inactive).
In the case of C[C@@H]1CCCCO[C@H](CN(C)Cc2ccc(Cl)c(Cl)c2)[C@@H](C)CN([C@H](C)CO)C(=O)c2cc(NS(=O)(=O)c3cn(C)cn3)ccc2O1, the inhibition is reported as 1.36% (inactive).
In the case of CCCN1C[C@@H](C)[C@@H](OC)CN(C)C(=O)c2ccc(NC(=O)CC(F)(F)F)cc2OC[C@H]1C, the inhibition is reported as 9.49% (inactive).
In the case of Cc1ccccc1C(=O)N[C@H](C(=O)N1CCC[C@H]1C(=O)NCc1ccccc1)C(C)C, the inhibition is reported as 5.11% (inactive).
With CN1C(=O)c2cc(NC(=O)C3CCCC3)ccc2OC[C@@H]2O[C@@H](CC(=O)NCCc3ccncc3)CC[C@@H]21 the inhibition was -3.7% (inactive).
With COc1ccc(NC(=O)N(C)C[C@@H]2OCc3ccccc3-c3c(n(C)c4ccccc34)C(=O)N([C@H](C)CO)C[C@H]2C)cc1 the inhibition was 1.51% (inactive).
In the case of CCC(=O)N1C[C@@H](O)COC[C@H]2O[C@H](CC(=O)NCC3CCCCC3)CC[C@@H]21, the inhibition is reported as -3.78% (inactive).
With CC(C)NC(=O)N1[C@H](CNC(=O)CN(C)C)[C@@H](c2ccccc2)[C@@H]1CO the inhibition was 6.83% (inactive).
CC(=O)N1[C@H](CO)[C@H](c2ccccc2)[C@H]1CN(C(=O)c1ccccc1F)C(C)C was tested, and the inhibition was -2.13% (inactive).
With Cc1cccc(S(=O)(=O)N(C)C[C@@H]2OCc3cnnn3CCCC(=O)N([C@H](C)CO)C[C@@H]2C)c1 the inhibition was -3.09% (inactive) and 0.225% (inactive) and -3.77% (inactive).
O=C(C[C@@H]1C[C@H]2c3cc(NC(=O)NC4CCCC4)ccc3O[C@H]2[C@@H](CO)O1)NC1CCCCC1 was tested, and the inhibition was 5.32% (inactive).
In the case of COCC(=O)N1C[C@@H]2[C@H](c3ccccc31)[C@@H](CO)N2C(=O)C1CC1, the inhibition is reported as -1.61% (inactive).
In the case of CCS(=O)(=O)N1[C@H](CO)[C@@H](c2ccc(C#CC(C)C)cc2)[C@@H]1C#N, the inhibition is reported as 0.717% (inactive).
For CC(C)NC(=O)N(C)C[C@H]1Oc2c(NC(=O)Nc3ccc(F)cc3)cccc2C(=O)N([C@@H](C)CO)C[C@@H]1C, the inhibition was 0.87% (inactive).
In the case of COc1ccc(S(=O)(=O)Nc2ccc3c(c2)CC(=O)N([C@H](C)CO)C[C@H](C)[C@H](CN(C)C(=O)Nc2ccccc2)O3)cc1, the inhibition is reported as 64.1% (active).
With COc1ccc(S(=O)(=O)Nc2ccc3c(c2)CC(=O)N([C@H](C)CO)C[C@@H](C)[C@@H](CN(C)C(=O)Nc2cccc4ccccc24)O3)cc1 the inhibition was 11.8% (inactive).
In the case of COc1ccc(-c2ccc([C@@H]3[C@@H](C#N)N(C(=O)C4CCCCC4)[C@H]3CO)cc2)cc1, the inhibition is reported as -2.17% (inactive).
With C/C=C/c1ccc2c(c1)O[C@H](CN(C)C(=O)Cc1ccccn1)[C@H](C)CN([C@H](C)CO)S2(=O)=O the inhibition was -3.16% (inactive).
For CCCNC(=O)N(C)C[C@H]1Oc2cc(C#C[C@@H](C)O)ccc2S(=O)(=O)N([C@H](C)CO)C[C@H]1C, the inhibition was -12.1% (inactive).
With C[C@@H]1CN([C@H](C)CO)C(=O)c2cc(C#CCC3CCCC3)cnc2O[C@H]1CN(C)C(=O)c1cnccn1 the inhibition was -0.111% (inactive).
In the case of O=C(NC1CCC1)[C@H]1[C@H](CO)[C@H]2Cn3c(ccc(-c4ccccc4)c3=O)[C@@H]1N2Cc1cocn1, the inhibition is reported as -0.224% (inactive).
For O=C(C[C@H]1C=C[C@@H](NC(=O)c2ccc(F)cc2)[C@@H](CO)O1)NCCc1ccncc1, the inhibition was -1.66% (inactive).
O=C1CN(Cc2ccc(F)cc2)C[C@H]2[C@@H](c3ccc(Br)cc3)[C@H](CO)N12 was tested, and the inhibition was 4.49% (inactive).
For Cc1cccc(S(=O)(=O)N(C)C[C@H]2OCc3cnnn3CCCC(=O)N([C@@H](C)CO)C[C@H]2C)c1, the inhibition was -7.22% (inactive) and 27.4% (active).
For O=C(C[C@H]1C=C[C@H](NC(=O)Nc2ccc(C(F)(F)F)cc2)[C@@H](CO)O1)NCCN1CCCC1, the inhibition was 18.1% (inactive).
O=C(C[C@@H]1CC[C@@H]2[C@H](COC[C@H](O)CN2C(=O)Cc2ccccc2)O1)NC1CCC1 was tested, and the inhibition was 9.77% (inactive).
